Shown are actives, neighbours in structure and some others; about 1.9% of the full set was active somewhere.
S1P4 antag = S1P4 receptor antagonists, primary screen, cell-based; 220,000 tested, 0.26% active; inhibition, % at 4.98 µM; AID 1510, 2009; S1P4-expressing cells, antagonist mode, reporter read-out; in the data active = inhibition above about 29%;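 also: 0% = wells stimulated with agonist and 100% = vehicle wells without agonist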
S1P4 agonist = S1P4 receptor agonists, primary screen, cell-based | activation, % at 4.98 µM | 220,000 tested, 0.35% active | S1P4-expressing cell line, agonist reporter assay | AID 1509, 2009; in the data active = activation above about 11%;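 also: 0% = DMSO vehicle and 100% = reference agonist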
S1P3 antag = S1P3 receptor antagonists, primary screen, cell-based. Sphingosine 1-phosphate receptor 3 (Homo sapiens), Q99500. CHO S1P3 NFAT-BLA reporter, FRET fluorescence, antagonist mode. inhibition, % at 4.98 µM. 170,000 tested, 0.27% active;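 active = inhibition above the plate cutoff, the mean inhibition of test wells on that plate plus 3 SD, cut at about 28% in these data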;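 also: cells challenged with S1P at its EC80 of 0.8 µM; blue over green emission ratio from cleaved BLA substrate after 4 h stimulation; 0% = S1P-stimulated wells and 100% = unstimulated DMSO-only wells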
Target sequence (Q99500 whole entry, looked up): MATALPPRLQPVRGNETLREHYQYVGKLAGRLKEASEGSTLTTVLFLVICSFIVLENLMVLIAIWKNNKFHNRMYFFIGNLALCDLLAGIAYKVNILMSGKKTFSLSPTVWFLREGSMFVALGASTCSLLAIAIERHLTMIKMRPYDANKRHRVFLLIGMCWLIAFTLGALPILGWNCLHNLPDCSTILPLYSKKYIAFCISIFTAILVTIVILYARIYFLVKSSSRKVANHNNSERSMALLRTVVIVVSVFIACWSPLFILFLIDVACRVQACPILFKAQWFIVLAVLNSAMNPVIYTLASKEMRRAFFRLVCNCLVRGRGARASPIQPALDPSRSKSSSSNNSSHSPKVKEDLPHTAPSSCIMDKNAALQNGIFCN
Pf gametocyte = late stage P. falciparum gametocyte viability inhibitors, primary screen, ATP luminescence, HTS | P. falciparum stage V gametocytes, 24 h | inhibition, % at 10.9 µM | 150,000 tested, 0.065% active;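 active = inhibition above the mean plus 3 SD of compounds within the control limits, set per campaign, cut at about 38% in these data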;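 also: 0% = DMSO wells and 100% = medium only without gametocytes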
PGE2 EP2 inh = human EP2 receptor antagonists, primary screen, TR-FRET cAMP, C6 glioma cells | Prostaglandin E2 receptor EP2 subtype (Homo sapiens), P43116 | C6 glioma cells expressing human EP2; cells stimulated with saturating PGE2 | inhibition, % at 25 µM | 260,000 tested, 0.52% active;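 active = percent inhibition above 40 after rounding to a whole number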;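 also: rat C6 glioma host cells with rolipram phosphodiesterase inhibitor present; the protocol text gives 20 µM as final concentration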
EP2 mod = EP2 receptor modulators, cAMP readout, primary screen, cell-based, HTRF cAMP, PGE2 stimulation; EP2-expressing cells, cAMP HTRF FRET, PGE2 co-stimulation; induction, % at 25 µM; 260,000 tested, 0.83% active; AID 940, 2007;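 active = compounds whose cAMP rise, as percent of the full-agonist control response, exceeds 60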;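 also: rat C6 glioma line stably carrying human EP2 under a CMV promoter; the protocol text gives 20 µM as final concentration; 100% = response of wells given 1 µM PGE2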
Numbers without * were called inactive; nt = no result shown; ! = not active in a repeat.

SMILES	S1P4 antag	S1P4 agonist	S1P3 antag	Pf gametocyte	PGE2 EP2 inh	EP2 mod
Cc1nc2ccccc2n1Cc1ccccc1	nt	nt	nt	2	nt	nt
C=CCn1c(SCc2c(C)noc2C)nc2cc(C(=O)O)ccc2c1=O	-19	0	24	-5	5	20
COc1ccccc1OCCOCCOc1ccccc1Cl	1	0	-1	51*	3	-16
CCOC(=O)/C(=N\Nc1ccc(Cl)cc1)c1csc(Nc2ccccc2)n1	10	2	nt	nt	44*	29
CC(=O)c1cccc(NC(=O)Cc2cccs2)c1	-16	2	12	nt	4	-11
CC1(C)Cc2c(c(N3CCCC3)nc3sc4c(N5CCOCC5)ncnc4c23)CO1	nt	nt	nt	nt	4	73*
O=C(O)[C@@H](Br)[C@@H](Br)c1ccccc1[N+](=O)[O-]	nt	nt	nt	nt	41*	29
Cc1sc2nc(C3CC3)n(C3CCN(C(=O)Cc4ccc(F)cc4)CC3)c(=O)c2c1C	nt	nt	nt	nt	nt	8
O=C1c2ccccc2C(=O)N1SC1CCCCC1	2	0	-40	nt	87*	-36
COc1ccc(NC(=O)c2cc3c(-c4ccc(OC)c(OC)c4)nn(C)c3s2)cc1OC	-12	2	nt	nt	43*	-27
COCCCNCc1cc2c(C(C)(C)C)nn(-c3ccccc3)c2[nH]c1=O	nt	nt	nt	nt	8	4
CCOC(=O)c1cnc(SCC(=O)Nc2ccc(Cl)cc2)nc1N	nt	nt	nt	nt	10	-79
C[C@H](NC(=O)c1ccc(Cl)c(Cl)c1)c1ccc(-c2ccccc2)cc1	nt	nt	nt	nt	55*	-41
CCSc1nc2c(c(=O)n1Cc1ccccc1)SC(C)C2 (stereo not drawn)	-12	2	-6	nt	9	62*
COc1cccc2c1C(=O)c1c(O)c3c(c(O)c1C2=O)C[C@@](O)(C(C)=O)C[C@@H]3O[C@H]1C[C@H](N)[C@H](O)[C@H](C)O1	101*	-3	-2	nt	nt	0
O=C(CN1C(=O)c2ccccc2C1=O)Nc1ccccc1C(=O)NC1CCCCCC1	-2	-1	nt	nt	8	35
CCOC(=O)c1cnc2ccc(OCC)cc2c1N1CCN(c2ccccc2OC)CC1	-6	-4	nt	nt	11	26
COc1cccc2c1C(=N)c1c(O)c3c(c(O)c1C2=O)C[C@](O)(C(C)=O)C[C@@H]3O[C@@H]1C[C@H](N)[C@@H](O)[C@H](C)O1	nt	nt	nt	nt	128*	-116
CS(=O)(=O)c1cncnc1C1CCCN(C(=O)NCc2ccccc2)C1 (stereo not drawn)	nt	nt	nt	nt	nt	1
CCC(CC)c1nnc(NC(=O)Oc2ccccc2)s1	4	-2	nt	18	9	0
CC(=O)Oc1ccc(N(c2ccccc2)S(=O)(=O)c2ccc(C)cc2)cc1	-1	-3	-16	0	9	61*
CCCC(c1nnnn1Cc1ccco1)N(Cc1cc2cc(C)ccc2[nH]c1=O)C1CCCC1 (stereo not drawn)	nt	nt	nt	nt	12	68*
CC1=NOC(=O)/C1=C\c1ccc(-c2ccc(Cl)c(C(=O)O)c2)o1	-14	1	17	8	7	13
COC(=O)c1sc(N2C(=O)C(=O)/C(=C(\O)c3ccc(OC)c(C)c3)C2c2cccnc2)nc1C (stereo not drawn)	nt	nt	nt	nt	53*	8
COc1cc(O)c(C(=O)/C=C/c2ccc(OC)c(O)c2)c(OC)c1	nt	nt	nt	nt	57*	-3
SMILES	S1P4 antag	S1P4 agonist	S1P3 antag	Pf gametocyte	PGE2 EP2 inh	EP2 mod
Cn1c(Cl)nc2c1c(=O)[nH]c(=O)n2C	nt	nt	nt	nt	14	19
C/C(=N\NC(=O)CSc1nc2nc(C)cc(C)n2n1)c1ccccc1	-13	-1	nt	nt	128*	7
Cn1cc([N+](=O)[O-])c(C(=O)Nc2nc(-c3ccc(Cl)cc3)cs2)n1	26	-6	nt	10	75*	-42
CCOCCCNC(=S)N1CCC(NC(=O)NC23CC4CC(CC(C4)C2)C3)CC1	nt	nt	nt	nt	11	-18
Fc1ccc(-n2cc(-c3ccccc3)c3c(N4CCOCC4)ncnc32)cc1	5	0	5	9	11	62*
N#Cc1nc(-c2ccc(OCc3ccccc3)cc2)oc1NCCCn1ccnc1	-8	2	-10	nt	40*	-57
c1ccc(OCc2nc3c4c(ncn3n2)-c2ccccc2CC42CCCC2)cc1	-15	0	-8	9	4	0
CC(C)C(=O)N1N=C2CCCCC2C1(O)C(F)(F)F (stereo not drawn)	-30	2	5	26	6	22
Cc1cc2cc3c(cc2nc1SCC(=O)c1ccccc1F)OCCO3	nt	nt	nt	nt	19	72*
Cc1ccc(NC(=O)c2ccc(Cl)c(N3C(=O)C=CC3=O)c2)cc1	-3	-2	nt	15	125*	-38
COc1ccc([C@H](C)NC[C@H](O)c2ccc(O)c(NC=O)c2)cc1	4	1	-8	nt	12	81*
COCCn1nnnc1C(c1cc2cccc(C)c2[nH]c1=O)N1CCN(Cc2ccccc2)CC1 (stereo not drawn)	nt	nt	nt	nt	12	-27
CCOC(=O)Cc1csc(NC(=O)C(C)Oc2ccc(Cl)cc2Cl)n1 (stereo not drawn)	nt	nt	nt	nt	9	-86
Cc1cc(C)c(C#N)c(Oc2ccccc2)n1	-19	1	nt	-3	13	24
Cc1c(Cl)cc(C(C)(C)C)c(O)c1Cc1c(C)c(Cl)cc(C(C)(C)C)c1O	nt	nt	nt	nt	47*	5
CCC(=O)Nc1nc2c(Cl)c(Cl)ccc2s1	nt	nt	nt	nt	67*	-77
Cc1ccc(C(=O)O)cc1NC(=S)NC(=O)c1ccc(-c2ccc(Cl)cc2)o1	-1	0	2	0	7	89*
CCOC(=O)CNC(=O)CSc1nc(C(C)C)nc2sc3c(c12)CCC(C)C3 (stereo not drawn)	nt	nt	nt	nt	7	46
COc1ccc2[nH]c3c(NCCC4=CCCCC4)ncnc3c2c1	-1	1	22	1	75*	-71
Nc1ccc(-c2ccc(Nc3cc(S(=O)(=O)O)c(N)c4c3C(=O)c3ccccc3C4=O)cc2)c(S(=O)(=O)O)c1	nt	nt	nt	nt	55*	-3
COc1ccc(-c2cc(-c3cccs3)nc3sc(C#N)c(N)c23)cc1	11	-4	10	1	13	-2
CC(=O)n1c2ccccc2c2ccccc21	5	1	nt	nt	3	44
CC1CCN(c2nnc(N3CCC(C)CC3)c3ccccc23)CC1	-5	-1	-11	nt	3	8
CCn1c(NCc2cccc(OC)c2)nc2ccccc21	nt	nt	nt	nt	9	-12
CN(Cc1cc(C(C)(C)C)cc(Br)c1O)Cc1cc(C(C)(C)C)cc(Br)c1O	nt	nt	nt	nt	43*	5
SMILES	S1P4 antag	S1P4 agonist	S1P3 antag	Pf gametocyte	PGE2 EP2 inh	EP2 mod
Cc1nn(CC(=O)N2c3ccc(F)cc3CCC2C)c(=O)c2cc3sccc3n12 (stereo not drawn)	nt	nt	nt	nt	nt	-34
Cc1cc(C)c2c(=O)n(CC(=O)Nc3ccc(Br)c(C)c3)sc2n1	-2	2	-16	12	20	-42
Brc1cccc(Cn2c(-c3cncs3)nc3ccccc32)c1	-12	0	nt	-17	10	61*
CC1CCN(CC(=O)Nc2ccccc2C(=O)c2ccccc2)CC1	-6	-1	17	-9	0	63*
CC(C)(C)n1nnnc1C(c1cccs1)N(Cc1ccccc1)Cc1ccco1 (stereo not drawn)	15	1	12	nt	15	13
Cc1ccccc1-n1c(N)c(C(=O)Nc2ccc(F)cc2)sc1=S	-20	4	-3	19	7	-47
